Records with an inconclusive call do not appear. Calls of active or inactive are those of the source. Unless noted, calls follow the shape of the dose curve; as a rule, active = well fitted curve in the direction sought with a large enough effect in the repeat runs; inconclusive = weak or mixed curves; inactive = no such curve, though single readings can be large; an effect the other way counts as inactive or inconclusive.
Columns and labels:
[1] = qHTS assay for small molecule disruptors of the mitochondrial membrane potential - cell viability (AID 720634; calls by dose curve;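 also: human HepG2 liver cancer cells; series mostly up to about 83 µM; nearly all actives have a fitted effect of over 20% in size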)
Procedure, shortened: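 HepG2 cells, 2,000 per well, attached overnight, then treated 1 hr at 37 C, 5% CO2. Viability read as ATP by CellTiter-Glo luminescence after 30 min at room temperature. Read in the same wells as the m-MPI membrane-potential dye assay.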

[2] = qHTS assay to test for compound auto fluorescence at 535 nm (green) in HepG2 cells (AID 720675)
[3] = qHTS assay to test for compound auto fluorescence at 460 nm (blue) in HEK293 cells (AID 720678)
Procedure, shortened: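 HEK293 cells (2,000 per well, medium with 10% dialyzed FBS) attached for 4-5 hr at 37C, then received compound and stood overnight at 37C, 5% CO2. Blue fluorescence was read at Ex/Em 405/460 nm and expressed relative to triamterene.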

[4] = qHTS assay to test for compound auto fluorescence at 590 nm (red) in HEK293 cells (AID 720679)
Procedure, shortened: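 HEK293 cells (2,000/well, medium with 10% dialyzed FBS) attached for 4-5 hr at 37C, received 23 nL compound and were incubated overnight at 37C, 5% CO2. Red fluorescence was then read at 540/590nm Ex/Em, referenced to Rose Bengal sodium.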

[5] = qHTS assay to test for compound auto fluorescence at 535 nm (green) in HEK293 cells (AID 720680)
[6] = qHTS assay to test for compound auto fluorescence at 460 nm (blue) in HEK293 cell free culture (AID 720681)
Procedure, shortened: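 Blue fluorescence (Ex 405/Em 460 nm, triamterene-equivalent) was read immediately after pin transfer of compound or DMSO into medium (DMEM, 10% FBS) without cells.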

[7] = qHTS assay to test for compound auto fluorescence at 535 nm (green) in HEK293 cell free culture (AID 720682)
Procedure, shortened: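 Cell-free medium (DMEM, 10% FBS) receives compound or DMSO by pintool. Plate read directly at Ex 485/Em 535 nm. Signal converted to fluorescein equivalency.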

[8] = qHTS assay to test for compound auto fluorescence at 590 nm (red) in HEK293 cell free culture (AID 720683)
Procedure, shortened: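 Red-channel autofluorescence of compounds in culture medium (DMEM, 10% FBS), no cells, measured at 540/590 nm. Rose Bengal sodium is the reference fluorophore for equivalence.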

[9] = qHTS assay to test for compound auto fluorescence at 590 nm (red) in HepG2 cell free culture (AID 720684)
Procedure, shortened: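 Plate contents were MEM with 10% FBS plus test compound or DMSO, no cells. Fluorescence was recorded with 540 nm excitation and 590 nm emission.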

[10] = qHTS assay to test for compound auto fluorescence at 460 nm (blue) in HepG2 cell free culture (AID 720685)
Procedure, shortened: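 Compound (23 nL) or DMSO pinned into cell-free MEM with 10% FBS; blue fluorescence read at 405/460 nm excitation/emission, expressed as auto-fluorescence equivalency to triamterene.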

[11] = qHTS assay to test for compound auto fluorescence at 535 nm (green) in HepG2 cell free culture (AID 720686)
[12] = qHTS assay to test for compound auto fluorescence at 460 nm (blue) in HepG2 cells (AID 720687)
Procedure, shortened: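 Blue-channel autofluorescence (Ex/Em 405/460 nm, triamterene-equivalent) was measured after 1 hr compound exposure at 37 C, 5% CO2. Cells were HepG2, plated overnight at 37 C in MEM plus 10% FBS.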

[13] = biological target: Glucocorticoid receptor (Homo sapiens) (UniProt P04150); experiment: qHTS assay to identify small molecule agonists of the glucocorticoid receptor (GR) signaling pathway (AID 720691; active = well fitted activation curve with a large enough effect in the signal ratio in the repeat runs, not every such curve was filed as active; the % refers to the signal ratio)
Procedure, shortened: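 GR-bla HeLa cells carrying a GRE-driven beta-lactamase reporter, exposed to compounds for 18 h at 37 C. Reporter activation read as fluorescence after 2 h with LiveBLAzer B/G FRET substrate at room temperature.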

[14] = biological target: Glucocorticoid receptor (Homo sapiens) (UniProt P04150); experiment: qHTS assay to identify small molecule antagonists of the glucocorticoid receptor (GR) signaling pathway (AID 720692; active = well fitted inhibition curve with a large enough effect in the signal ratio in the repeat runs, not every such curve was filed as active; the % refers to the signal ratio)
Procedure, shortened: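 GR-bla HeLa cells carrying a GRE-driven beta-lactamase reporter received compound after 4 h plating, then dexamethasone (5 nM final). After 18 h at 37C, the FRET substrate was loaded for 2 h at room temperature and fluorescence read.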

[15] = qHTS assay for small molecules that induce genotoxicity in human embryonic kidney cells expressing luciferase-tagged ATAD5 (AID 651632); also: nearly all actives have a fitted effect of over 15% in size
Procedure, shortened: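 HEK293T cells carrying luciferase-tagged ATAD5 were given compound or DMSO vehicle and incubated 16 hr at 37C, 5% CO2. Luciferase activity was read after 30 min at room temperature with Amplite; a rise signals genotoxic stress.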

[16] = qHTS assay for small molecule agonists of the p53 signaling pathway - cell viability (AID 651633; calls by dose curve;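 also: p53RE-bla HCT reporter cells with a stable beta-lactamase p53 reporter; series mostly up to about 83 µM; nearly all actives have a fitted effect of over 30% in size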)
Procedure, shortened: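 Viability counter-read: CellTiter-Glo luminescence (30 min, room temperature) in the same p53RE-bla plates. These plates had been exposed to compounds for 16 h at 37 C.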

[17] = qHTS assay for small molecules that induce genotoxicity in human embryonic kidney cells expressing luciferase-tagged ATAD5 - cell viability (AID 651634; calls by dose curve; also: nearly all actives have a fitted effect of over 25% in size)
Procedure, shortened: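 HEK293T cells carrying luciferase-tagged ATAD5, 2,000 cells/well, exposed to compound for 15.5 hr at 37C. Viability read as live-cell protease activity by CellTiter-Fluor fluorescence after 30 min at 37C.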

[18] = qHTS assay to test for compound auto fluorescence at 590 nm (red) in HepG2 cells (AID 720674)
Procedure, shortened: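 We screened compounds on adherent HepG2 cells, incubating them for an hour at 37 C in 5% CO2 before reading emission at 590 nm under 540 nm excitation; values reflect equivalence to Rose Bengal sodium fluorescence.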

[19] = qHTS assay for small molecule disruptors of the mitochondrial membrane potential (AID 720635)
Procedure, shortened: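 Mitochondrial membrane potential tracked with Mito-MPS dye, red aggregates (ex 540/em 590 nm) against green monomers (ex 490/em 535 nm). Compound treatment 1 hr at 37C, dye 30 min in HepG2.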
% is scaled to controls: 0 for no effect and ±100 for the full control effect.

Sequence of Glucocorticoid receptor (Homo sapiens) (P04150 whole entry, looked up): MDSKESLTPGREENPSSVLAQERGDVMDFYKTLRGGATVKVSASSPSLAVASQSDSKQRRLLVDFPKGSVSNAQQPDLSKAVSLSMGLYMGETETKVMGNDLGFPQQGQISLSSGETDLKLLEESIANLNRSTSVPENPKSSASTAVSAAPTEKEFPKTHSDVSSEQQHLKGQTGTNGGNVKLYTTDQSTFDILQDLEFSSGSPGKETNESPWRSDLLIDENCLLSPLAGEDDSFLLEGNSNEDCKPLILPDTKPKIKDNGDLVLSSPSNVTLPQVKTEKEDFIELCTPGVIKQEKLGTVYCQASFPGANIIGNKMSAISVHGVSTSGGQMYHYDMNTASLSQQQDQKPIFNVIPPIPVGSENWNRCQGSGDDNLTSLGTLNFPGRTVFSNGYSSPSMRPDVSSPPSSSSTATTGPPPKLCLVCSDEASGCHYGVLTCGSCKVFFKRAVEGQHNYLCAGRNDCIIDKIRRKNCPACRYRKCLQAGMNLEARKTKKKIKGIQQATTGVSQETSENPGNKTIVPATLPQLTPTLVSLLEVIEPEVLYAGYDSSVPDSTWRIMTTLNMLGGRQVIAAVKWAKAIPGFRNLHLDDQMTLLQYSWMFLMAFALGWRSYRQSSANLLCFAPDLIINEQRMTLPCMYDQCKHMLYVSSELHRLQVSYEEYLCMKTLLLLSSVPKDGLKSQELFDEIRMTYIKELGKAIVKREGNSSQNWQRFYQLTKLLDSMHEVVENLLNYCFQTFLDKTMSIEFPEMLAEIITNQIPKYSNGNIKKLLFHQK

C[C@@H](N)[C@@H](O)c1ccccc1
inactive: Potency [1] | fluorescence, % of fluorescein control [2] -0.0859% [at 18.6 µM] | fluorescence, % of triamterene [3] 0.0027% [at 18.6 µM] | fluorescence, % of fluorescent control [4] -0.083% [at 18.6 µM] | fluorescence, % of fluorescein [5] 0.072% [at 18.6 µM] | fluorescence, % of fluorescent control [6] -0.0641% [at 18.6 µM] | activity change [7] -0.0136% [at 18.6 µM] | fluorescence, % of fluorescent control [8] 0.0965% [at 18.6 µM] | fluorescence, % of Rose Bengal [9] 0.843% [at 18.6 µM] | fluorescence, % of fluorescent control [10] -0.105% [at 18.6 µM] | fluorescence, % of fluorescein control [11] 0.0244% [at 18.6 µM] | fluorescence, % of fluorescent control [12] -0.0421% [at 18.6 µM] | Potency [13] | Potency [14]

NCCOS(=O)(=O)O
inactive: outcome [15] | Potency [16] | Potency [17] | outcome [18] | outcome [2] | outcome [3] | outcome [4] | outcome [5] | outcome [6] | outcome [7] | outcome [8] | outcome [9] | outcome [10] | outcome [11] | outcome [12] | Potency [13] | Potency [14]

CCC1(c2ccccc2)C(=O)N(COC)C(=O)N(COC)C1=O
inactive: outcome [15] | Potency [16] | Potency [1] | outcome [3] | outcome [4] | outcome [5] | outcome [6] | outcome [7] | outcome [8] | outcome [9] | outcome [11] | outcome [12] | Potency [13] | Potency [14]

O=C(O)C(Cl)Br (stereo not drawn)
inactive: Potency [17] | Potency [1] | outcome [18] | outcome [2] | outcome [3] | outcome [4] | outcome [5] | outcome [6] | outcome [7] | outcome [8] | outcome [9] | outcome [10] | outcome [11] | outcome [12] | Potency [13]

NNCc1ccccc1
inactive: Potency [16] | Potency [17] | outcome [18] | outcome [2] | outcome [3] | outcome [4] | outcome [5] | outcome [6] | outcome [7] | outcome [8] | outcome [9] | outcome [10] | outcome [11] | outcome [12] | Potency [13]

CN=CNc1ccc(C)cc1C
inactive: outcome [15] | Potency [16] | Potency [17] | outcome [18] | outcome [2] | outcome [3] | outcome [4] | outcome [5] | outcome [6] | outcome [7] | outcome [8] | outcome [9] | outcome [10] | outcome [11] | outcome [12] | Potency [13] | Potency [14]

COc1ccc(C=O)cc1O
inactive: outcome [15] | Potency [16] | Potency [1] | outcome [18] | outcome [2] | outcome [3] | outcome [4] | outcome [6] | outcome [7] | outcome [8] | outcome [9] | outcome [10] | outcome [11] | outcome [12] | Potency [13] | Potency [14]

CCCN1CCC[C@@H]2Cc3[nH]ncc3C[C@H]21
inactive: outcome [15] | Potency [16] | Potency [1] | outcome [18] | outcome [2] | outcome [3] | outcome [4] | outcome [5] | outcome [6] | outcome [7] | outcome [8] | outcome [9] | outcome [10] | outcome [11] | outcome [12] | Potency [13] | Potency [14]

C(COCC1CO1)OCC1CO1 (stereo not drawn)
inactive: outcome [15] | Potency [16] | Potency [17] | Potency [1] | outcome [2] | outcome [3] | outcome [4] | outcome [5] | outcome [6] | outcome [7] | outcome [8] | outcome [9] | outcome [11] | outcome [12] | Potency [13] | Potency [14]

CC(O)CCl (stereo not drawn)
inactive: outcome [15] | Potency [16] | Potency [17] | Potency [1] | outcome [2] | outcome [3] | outcome [4] | outcome [6] | outcome [7] | outcome [8] | outcome [9] | outcome [10] | outcome [11] | outcome [12] | Potency [13] | Potency [14]

CCCN1CCC[C@@H]2Cc3nc(N)ncc3C[C@H]21
inactive: outcome [15] | Potency [16] | Potency [17] | Potency [1] | outcome [2] | outcome [3] | outcome [4] | outcome [5] | outcome [6] | outcome [7] | outcome [8] | outcome [9] | outcome [10] | outcome [11] | outcome [12]

C[C@H](N)C(=O)c1ccccc1
inactive: outcome [15] | Potency [16] | Potency [1] | outcome [18] | outcome [2] | outcome [3] | outcome [4] | outcome [6] | outcome [7] | outcome [8] | outcome [9] | outcome [11] | outcome [12] | Potency [13] | Potency [14]

O=C(O)C(Br)(Br)Br
inactive: outcome [15] | Potency [16] | Potency [1] | Potency [19] | outcome [18] | outcome [2] | outcome [3] | outcome [4] | outcome [5] | outcome [6] | outcome [7] | outcome [8] | outcome [9] | outcome [10] | outcome [11] | outcome [12]

Reference: PubChem BioAssay (Tox21)
